{
  "source": "PubChem BioAssay (NCATS)",
  "note": "Inconclusive results are not listed. Values without a mark were called inactive. Active and inactive are the calls of the source. Calls follow the shape of the dose curve; as a rule, active = well fitted inhibition curve with a large enough effect; inconclusive = small, poorly fitted or top-dose-only effect; inactive = flat fitted curve, though single readings scatter.",
  "data": [
    {"biological_target": "Phospholipid hydroperoxide glutathione peroxidase GPX4 (Homo sapiens) (UniProt P36969)", "sequence (P36969 whole entry, looked up)": "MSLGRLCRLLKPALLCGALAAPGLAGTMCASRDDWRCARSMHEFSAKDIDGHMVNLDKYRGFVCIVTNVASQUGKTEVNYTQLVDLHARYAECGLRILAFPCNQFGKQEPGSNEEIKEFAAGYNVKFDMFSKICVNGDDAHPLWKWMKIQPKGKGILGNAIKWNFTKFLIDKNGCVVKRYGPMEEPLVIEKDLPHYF", "assay": "Primary qHTS Assay for Inhibitors of Recombinant Selenoprotein Glutathione Peroxidase 4 (GPX4) (AID 1845192); also: nearly all actives have a fitted effect of over 65% in size", "details": "recombinant GPX4, GR-coupled NADPH fluorescence, 15 min; series mostly up to 50 µM; activity change, negative = inhibition: at the top concentration", "description": "Assay Provider: Elias S.J. Arner MD PhD.\nDepartment of Medical Biochemistry and Biophysics\nKarolinska Institutet, Solna, Stockholm, Sweden\nSelenoprotein glutathione peroxidases (GPX), like the ubiquitously expressed GPX1 and the ferroptosis modulator GPX4, enact their antioxidant activities by reducing hydroperoxides using glutathione. […] GPX1 and GPX4 inhibitors have thus shown promise as anti-cancer agents. Existing inhibitors are often promiscuous, or modulate GPX activity only indirectly, so novel direct inhibitors identified through screening against GPX1 and GPX4 could be valuable. Here, we developed optimized glutathione reductase (GR)-coupled GPX assays for the biochemical high-throughput screen (HTS) of almost 12,000 compounds with known mechanisms of action. Initial hits were triaged using a GR counter-screen, assessed for isoform specificity using a separate GPX2 assay, and were assessed for general selenocysteine-targeting activity using a thioredoxin reductase (TXNRD1) assay. With this suite of assays, we identified novel GPX1/GPX2- and GPX4-specific inhibitors and can here present a validated pipeline for future discovery research for selenoprotein-targeting agents.\nSEQUENCE No. (e.g., 1, 2, 3, etc.); […] (e.g., Cells, Incubation, Reagent, etc.); VALUE; DESCRIPTION.\n1; Reagent 1; 3 uL; 333.33 nM GPx4 enzyme or no enzyme control in 1536-well, black, solid Greiner assay plate.\n2; Compound; 25 nL; Kalypsis pin tool (Wako USA) equipped with a 1536-well pin head.\n3; Incubation; 30 min; room temperature.\n4; Reagent 2; 1 uL; 500 nM GR, 5 mM GSH, 2.5 mM NADPH solution\n5; Reagent 3; 1 uL; 2.5 mM CHP in 50% EtOH.\n6; Detection; Fluorescence; ViewLux microplate reader, excitation 340 nm and emission 450 nm.\n7; Incubation; 15 min; room temperature.\n8; Detection; Fluorescence; ViewLux microplate reader, excitation 340 nm and emission 450 nm.\nNOTES (numbers refer to Sequence numbers above)\n1. 3 µL of 333.33 nM GPX4 and 0.016% BSA in assay buffer (50 mM Tris-HCl, 2 mM EDTA (pH 7.5), 150 mM NaCl) was added to columns 3-48 of 1536-well plates using a BioRAPTR Flying Reagent Dispenser (Let's Go Robotics (LGR), Carlsbad, CA). A no-enzyme control (0.01% BSA in TES assay buffer) was added to columns 1-2.\n2. 25 nL, library and DMSO controls were added to each well with a pin tool (Kalypsys).\n3. The assay plates were incubated for 30 minutes at room temperature.\n4. 1 µL of master mix (500 nM glutathione reductase (GR), 5 mM reduced glutathione (GSH), 2.5 mM NADPH in assay buffer) was added.\n5. 1 µL of cumene hydroperoxide (CHP) ([2.5 mM] in 50% EtOH) was then added within 5 minutes to initiate the reaction. Final concentrations were: 200 nM GPX4, 1 mM GSH, 0.5 mM CHP, 0.5 mM NADPH, 100 nM GR, 0.01% BSA.\n6. Initial fluorescence readout (t=0) at 340/450 nm was measured using a ViewLux multimodal detector (PerkinElmer, Waltham, MA).\n8. Endpoint fluorescence readout (t=15) at 340/450 nm was measured 15 min after room temperature incubation.", "units": {"activity change, negative = inhibition": "%"}, "values": [
      {"smiles": "CCCNC(C)C(=O)Nc1c(C)csc1C(=O)OC", "note": "(stereo not given)", "outcome": "inactive"},
      {"smiles": "CN1C(=O)CC(c2ccccc2)C1=O", "note": "(stereo not given)", "activity change, negative = inhibition": 1.29},
      {"smiles": "O=C1c2cccc(O)c2C(=O)c2c(O)cccc21", "activity change, negative = inhibition": 0.0582},
      {"smiles": "CCc1cccc(CC)c1NC(=O)CN(CC(=O)O)CC(=O)O", "outcome": "inactive"},
      {"smiles": "CC[N+](CC)(CC(=O)Nc1c(C)cccc1C)Cc1ccccc1", "Potency": "inactive"},
      {"smiles": "c1ccc2[nH]ccc2c1", "activity change, negative = inhibition": -15.9},
      {"smiles": "CCN[C@H]1CN(CCCOC)S(=O)(=O)c2sc(S(N)(=O)=O)cc21", "activity change, negative = inhibition": -8.4},
      {"smiles": "NS(=O)(=O)c1cc(-c2nn[nH]n2)c(NCc2cccs2)cc1Cl", "outcome": "inactive"},
      {"smiles": "C/C(=C(\\CCO)SS/C(CCO)=C(\\C)N(C=O)Cc1cnc(C)nc1N)N(C=O)Cc1cnc(C)nc1N", "activity change, negative = inhibition": -30.9},
      {"smiles": "NS(=O)(=O)c1cc(C2(O)NC(=O)c3ccccc32)ccc1Cl", "note": "(stereo not given)", "activity change, negative = inhibition": -1.31},
      {"smiles": "CCOc1ccccc1O[C@H](c1ccccc1)[C@H]1CNCCO1", "outcome": "inactive"},
      {"smiles": "CCCCC1(COC(=O)CCC(=O)O)C(=O)N(c2ccccc2)N(c2ccccc2)C1=O", "outcome": "inactive"},
      {"smiles": "CN/C(=C\\[N+](=O)[O-])NCCSCc1csc(CN(C)C)n1", "outcome": "inactive"},
      {"smiles": "NC(N)=NS(=O)(=O)c1ccc(N)cc1", "activity change, negative = inhibition": 4.91},
      {"smiles": "COCC(=O)Nc1c(I)c(C(=O)NCC(O)CO)c(I)c(C(=O)N(C)CC(O)CO)c1I", "note": "(stereo not given)", "activity change, negative = inhibition": 0.694},
      {"smiles": "O=C(/C=C/c1ccccc1)OCc1ccccc1", "activity change, negative = inhibition": -10.7},
      {"smiles": "CC(=O)[C@@]1(O)CC[C@H]2[C@@H]3C[C@H](C)C4=CC(=O)C=C[C@]4(C)[C@@]3(F)[C@@H](O)C[C@@]21C", "outcome": "inactive"},
      {"smiles": "O=C(O)c1ccc(OCCCOc2ccc(C(=O)O)cc2)cc1", "activity change, negative = inhibition": -9.42},
      {"smiles": "Cn1cc(C(=O)[C@@H]2CCc3nc[nH]c3C2)c2ccccc21", "outcome": "inactive"},
      {"smiles": "NC(=O)c1ccc([N+](=O)[O-])cc1Cl", "activity change, negative = inhibition": 1.7},
      {"smiles": "OC[C@@H](O)[C@@H](O)[C@H](O)[C@H](O)CO", "activity change, negative = inhibition": -0.371},
      {"smiles": "CC(C)(C)NCC(O)COc1cccc2c1CCC(=O)N2", "note": "(stereo not given)", "activity change, negative = inhibition": -6.07},
      {"smiles": "COC(=O)N/N=C/c1c[n+]([O-])c2ccccc2[n+]1[O-]", "outcome": "inactive"},
      {"smiles": "CC(C)(C)C(=O)OCOC(=O)[C@@H]1N2C(=O)[C@@H](NC(=O)[C@H](N)c3ccccc3)[C@H]2SC1(C)C", "activity change, negative = inhibition": -13.1},
      {"smiles": "Cc1cccc(C)c1NC(=O)CC12CCCN1CCC2", "outcome": "inactive"},
      {"smiles": "Cc1c(NC(=O)c2cccnc2)c(=O)n(-c2ccccc2)n1C", "outcome": "inactive"},
      {"smiles": "C[C@@H]1O[C@@H](OC[C@H]2O[C@@H](Oc3c(-c4ccc(O)c(O)c4)oc4cc(O)cc(O)c4c3=O)[C@H](O)[C@@H](O)[C@@H]2O)[C@H](O)[C@H](O)[C@H]1O", "outcome": "inactive"},
      {"smiles": "Cc1ccsc1/C=C/C1=NCCCN1C", "outcome": "inactive"},
      {"smiles": "O=C(NCC(O)CO)c1c(I)c(C(=O)NCC(O)CO)c(I)c(N(CCO)C(=O)CO)c1I", "note": "(stereo not given)", "activity change, negative = inhibition": -19.9},
      {"smiles": "NC(=O)NC1NC(=O)NC1=O", "note": "(stereo not given)", "activity change, negative = inhibition": -6.46},
      {"smiles": "CN[C@@H]1[C@@H](O)[C@@H](O[C@@H]2[C@H](O)[C@H](O[C@H]3OC(CN)=CC[C@H]3N)[C@@H](N)C[C@H]2N)OCC1(C)O", "note": "(stereo not given in full)", "outcome": "inactive"},
      {"smiles": "Cc1c(N(C)C)c(=O)n(-c2ccccc2)n1C", "outcome": "inactive"},
      {"smiles": "CCCCCOC(=O)Nc1nc(=O)n([C@@H]2O[C@H](C)[C@@H](O)[C@H]2O)cc1F", "Potency": "inactive"},
      {"smiles": "O=C(OOC(=O)c1ccccc1)c1ccccc1", "activity change, negative = inhibition": -1.26},
      {"smiles": "O=C(O)CNC(=O)c1ccccc1I", "activity change, negative = inhibition": -7.47},
      {"smiles": "CC(CN(C)C)C(C)(O)Cc1ccc(Cl)cc1", "note": "(stereo not given)", "outcome": "inactive"},
      {"smiles": "CCCC(O)C(CC)CO", "note": "(stereo not given)", "outcome": "inactive"},
      {"smiles": "CC(=O)N[C@@H](Cc1ccc(O)cc1)C(=O)O", "activity change, negative = inhibition": -5.87},
      {"smiles": "O[C@@H]1CO[C@H]2[C@@H]1OC[C@@H]2O", "activity change, negative = inhibition": 1.74},
      {"smiles": "CCCCCCCCCCCCCCCCCCO", "activity change, negative = inhibition": 2.39}
    ]}
  ]
}
